Reference: PubChem BioAssay (NCI)
About 83,000 compounds went through this panel and 20% of them were active in at least one assay; those are over-represented in the sample as a whole.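 Treatment: one concentration, 48 hours, 96-well format. Scoring: percent growth, with anything below 10 considered active.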 Unmarked numbers belong to inactive results. The source made the active and inactive calls.

How the values were obtained:
Assay in all cases: NCI-60 one-dose screen, 48 h (100 = growth as untreated, 0 = no growth, -100 = all killed)
Details in all cases: 10 µM unless noted
SR leukemia = tested on: SR leukemia
RPMI-8226 leukemia = tested on: RPMI-8226 leukemia
OVCAR-8 ovarian = tested on: OVCAR-8 ovarian
OVCAR-4 ovarian = tested on: OVCAR-4 ovarian
SK-OV-3 ovarian = tested on: SK-OV-3 ovarian
IGROV1 ovarian = tested on: IGROV1 ovarian
OVCAR-3 ovarian = tested on: OVCAR-3 ovarian
HS 578T breast = tested on: HS 578T breast
NCI/ADR-RES ovarian = tested on: NCI/ADR-RES ovarian

SMILES | growth (SR leukemia) | growth (RPMI-8226 leukemia) | growth (OVCAR-8 ovarian) | growth (OVCAR-4 ovarian) | growth (SK-OV-3 ovarian) [%] | growth (IGROV1 ovarian) | growth (OVCAR-3 ovarian) | growth (HS 578T breast) | growth (NCI/ADR-RES ovarian) [%]
CC(C)COc1nc2c(c(=O)n(C)c(=O)n2C)n1C | 90.8% | 110% | -6.67% (active) | 97.7% | 90.7 | 109% | 106% | 100% | 99.8
COC(=O)CC[C@H](C)[C@H]1CC[C@H]2[C@@H]3CC[C@@H]4CC5(CC[C@]4(C)[C@H]3CC(=O)[C@]12C)Nc1ccccc1NC5=NC(C)(C)C (stereo not given in full) | 50% | 58.4% | 87.5% | 57.5% | 97 | 93.8% | 76% | 88.7% | 94.9
COc1cc2c(c(OC)c1OC)CCC(c1cccc(NC(=O)c3ccc(Br)cc3)c1)O2 (stereo not given) | 35% | 56.8% | 85.3% | 67.4% | 75 | 71% | 90.8% | 90.4% | 84.1
CCN(CC)CCCCCNc1cc(OC(=O)c2ccc(Cl)cc2)cc2cccnc12 | 75.3% | 97.7% | 88.3% | 39.9% | 119 | 161% | 78.7% | 117% | 95.1
COCCNC(=O)Nc1ccc2nc(-c3cccs3)c(-c3cccs3)nc2c1 | 67% | 92.1% | 93.4% | 98.2% | 98.8 | 89% | 106% | 93.6% | 90.1
Cc1c(O)cc(-c2cnc(Nc3ccccc3)s2)c(O)c1C | 87.4% | 82.5% | 94% | 84.8% | 94.5 | 79.2% | 102% | 87.5% | 96.5
CCN(CC)c1ccc(\C=N/N=C(N)/C(N)=N\N=C/c2ccc(N(CC)CC)cc2)cc1 | 87.6% | 99% | 99% | 110% | 102 | 105% | 115% | 103% | 101
O=C(/C=C/c1cn(-c2ccccc2)nc1-c1ccc(Cl)cc1)c1ccc(F)cc1 | 40.8% | 67.5% | 80.6% | 71.9% | 82.6 | 81.1% | 78.8% | 95.7% | 69.8
COc1ccc(/C=N/NC(=O)c2ccc(-n3cc(-c4ccccc4)nn3)cc2)cc1OC | 111% | 61.8% | 99% | 106% | 99.3 | 95.6% | 129% | 103% | 101
CN(C)CC1CCC(CN(C)C)C1=O (stereo not given) | 59.7% | 62.2% | 105% | 115% | 105 | 115% | 132% | 105% | 117
O=C(Nc1ccc(OS(=O)(=O)c2ccc(F)cc2)cc1)C1CCCCCC1 | 70.2% | 78% | 93.2% | 98.5% | 97.5 | 118% | 96.1% | 82.4% | 82.1
O=C(c1ccncc1)N1N=C(c2ccc(Cl)cc2)C[C@H]1c1cn(-c2ccccc2)nc1-c1ccccc1 | 91.1% | 105% | 74.6% | 82.6% |  | 99.4% | 94.7% | 87.2% | 87
COc1ccc2cc1Oc1ccc(cc1)C[C@H]1c3c(cc4c(c3Oc3cc5c(cc3OC)CCN(C)[C@@H]5C2)OCO4)CCN1C | -17.3% (active) | 48% | 43.9% | 64.8% | 110 | 44.3% | 49.5% |  | 76.2
COc1ccc(C(O)c2cc3c(N)c(C(=O)Nc4cccc(Br)c4)sc3nc2C)cc1 (stereo not given) | 8.67% (active) | 10.9% | 13.1% | 39.7% |  | 11.4% | 3.84% (active) | -6% (active) | 13.1
Cc1ccc(C(=O)c2ccc(CC(=O)N/N=C/c3ccccc3O)n2C)cc1 | 56.2% | 81.4% | 79% | 60.2% | 90.4 | 80.9% | 80.3% | 104% | 69.4
O=C(/C=C/c1cccc(Cl)c1)c1ccc(Nc2nc(Nc3ccc(F)cc3)nc(Nc3ccc(Cl)cc3)n2)cc1 | 75.6% | 5.94% (active) | 92.8% | 111% | 131 | 113% | 130% | 110% | 100
O=C(NNC(=O)c1ccc(NC(=O)c2ccccn2)cc1)Nc1ccc([N+](=O)[O-])cc1 | 109% | 106% | 104% | 108% | 106 | 88.5% | 109% | 75.6% | 106
[O-]/[N+](=C\c1ccc(-n2cc(Cc3ccccc3Cc3cn(-c4ccc(/C=[N+](/[O-])c5ccccc5)cc4)nn3)nn2)cc1)c1ccccc1 | 95% | 103% | 103% | 99.3% | 106 | 95.4% | 102% | 110% | 97.6
O=S(=O)(Nc1cc(Cl)ccc1Cl)c1ccc(-c2cnc(C3CC3)o2)cc1 | 16.5% | 31% | 56.2% | 52.5% | 52 | 39.3% | 5.34% (active) | -2.43% (active) | 26
CCCCCCCCCCCCCCCCCCOc1ccccc1CC(=O)OCC[N+](C)(C)C | 11.1% | 40.9% | 5.15% (active) | 20% | 56.2 | -61.4% (active) | 16.5% | 17.1% | 91.3
CCO/C=N/C1=C(C#N)C(c2ccc(Cl)cc2)c2sc3c(F)cccc3c2O1 (stereo not given) | 36.8% | 54.2% | 77.8% | 77.6% |  | 60.7% | 25.3% | 55.6% | 39.6
N=C(N)c1ccc(-c2ccc(-c3ccc(Cl)c(Cl)c3)s2)nc1 | 3.84% (active) | -8.11% (active) | -19.9% (active) | 16.3% | 86.6 | -40.6% (active) | -77.8% (active) | 67.6% | 82.9
Cc1cn(-c2cc(NC(=O)c3cncc(C#Cc4cnc(N)c5ncccc45)c3)cc(C(F)(F)F)c2)cn1 | 62.7% | 50.9% | 64.5% | 76.3% | 106 | 62.3% | 92.1% | 60.1% | 86.9
CN1CCN(c2cc(Nc3cc(C4CC4)[nH]n3)nc(Nc3ccc(CC(=O)NCc4cccc(F)c4)cc3)n2)CC1 | 30.3% | 54.3% | 40.7% | 43.9% | 24 | -13.8% (active) | 41.7% | -6.93% (active) | 94.4
Cc1ccc(-c2nc(N3CCCNCC3)c3oc(-c4ccc(C)cc4)nc3n2)cc1 | -44.5% (active) | -51% (active) | -58.6% (active) | 2.2% (active) | 98.1 | 12.2% | -67.7% (active) | 110% | 16.3
CCOc1ccc(NC(=O)CSc2oc(-c3ccccc3)nc2S(=O)(=O)c2ccc(C)cc2)cc1 | 41.3% | 71.3% | 40.2% | 51.1% | 83.3 | 95% | 56.8% | 59.9% | 58.9
Clc1ccc2c(c1)C(c1c[nH]c3ccccc13)(c1c[nH]c3ccccc13)CCO2 | 63.8% | 42.3% | 58.6% | 73.3% | 39.6 | 85.8% | 81.2% | 76.6% | 92.2
Cn1ccnc1C(=O)/C=C/c1ccc(CC(=O)Nc2cc(C(F)(F)F)cc(C(F)(F)F)c2)cc1 | 39.4% | 55% | 41% | 78.8% |  | 71.4% | 62.6% |  | 65.3
COc1ccc(Nc2nnc(-c3ccc(OC)c(OC)c3)o2)cc1 | 86.6% | 92.1% | 90.9% | 89.2% | 98 | 78.7% | 91.4% | 94.2% | 89.2
